What all share (test): DAPPL (digital affinity profiling via proximity ligation, sequencing); 10 mM Tris-HCl pH 7.5, 50 mM NaCl, 1 mM DTT, 4% glycerol, room temperature, 30 min; GST-TFs on glutathione beads, 16-mer random dsDNA library, 0.1% formaldehyde crosslink after washing; high values mean tight binding
One experiment concerns the target T1, FLI1 (Homo sapiens, UniProt Q01543 1-452).
T1 sequence: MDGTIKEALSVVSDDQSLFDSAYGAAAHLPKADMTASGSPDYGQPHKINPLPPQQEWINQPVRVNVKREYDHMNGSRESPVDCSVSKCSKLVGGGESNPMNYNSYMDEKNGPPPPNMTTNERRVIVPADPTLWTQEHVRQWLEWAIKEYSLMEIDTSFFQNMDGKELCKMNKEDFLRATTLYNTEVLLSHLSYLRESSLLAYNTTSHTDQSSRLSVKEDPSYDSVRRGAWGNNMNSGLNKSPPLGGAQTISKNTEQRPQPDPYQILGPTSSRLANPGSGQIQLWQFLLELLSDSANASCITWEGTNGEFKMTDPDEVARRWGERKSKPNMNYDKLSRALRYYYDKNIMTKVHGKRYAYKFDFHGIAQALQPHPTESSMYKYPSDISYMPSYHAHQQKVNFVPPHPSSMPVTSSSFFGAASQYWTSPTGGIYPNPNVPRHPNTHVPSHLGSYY
The settings on record: protein: recombinant; tags: N-terminal GST; dsDNA, one strand shown. An outline of the steps:
(§1)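 After expression in yeast as GST fusions, human transcription factors were bound to glutathione beads, DNA-barcoded and mixed with a tag-only sample. The pools were incubated with 200 nmole of a 16-mer random double-stranded DNA library in Tris/NaCl/DTT/glycerol buffer (30 min, room temperature), washed and crosslinked with 0.1% formaldehyde. Proximity ligation with BsaI/T4 ligase ran for 1 h at 37 °C, before PCR amplification and sequencing on an Illumina NextSeq500. Binding signal is a hexamer's read frequency for a factor divided by its frequency for the tag-only sample.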

A further experiment concerns the target T2, ELK1 (Homo sapiens, UniProt P19419 1-428).
T2 sequence: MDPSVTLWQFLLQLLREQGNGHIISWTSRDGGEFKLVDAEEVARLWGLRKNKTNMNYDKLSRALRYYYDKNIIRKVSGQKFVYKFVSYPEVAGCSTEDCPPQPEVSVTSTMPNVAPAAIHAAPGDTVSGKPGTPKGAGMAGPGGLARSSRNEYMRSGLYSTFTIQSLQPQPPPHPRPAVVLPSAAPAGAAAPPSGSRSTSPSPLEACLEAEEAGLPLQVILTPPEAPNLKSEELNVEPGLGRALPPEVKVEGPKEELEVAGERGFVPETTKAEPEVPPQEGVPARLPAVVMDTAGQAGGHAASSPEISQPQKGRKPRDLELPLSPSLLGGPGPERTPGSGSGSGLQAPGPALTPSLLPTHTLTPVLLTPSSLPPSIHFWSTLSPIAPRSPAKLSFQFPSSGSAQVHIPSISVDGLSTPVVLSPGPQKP
Conditions: protein: recombinant; tags: N-terminal GST; dsDNA, one strand shown. An outline of the steps:
as §1

Another experiment concerns the target T3, GABPA (Homo sapiens, UniProt Q06546 1-454).
T3 sequence: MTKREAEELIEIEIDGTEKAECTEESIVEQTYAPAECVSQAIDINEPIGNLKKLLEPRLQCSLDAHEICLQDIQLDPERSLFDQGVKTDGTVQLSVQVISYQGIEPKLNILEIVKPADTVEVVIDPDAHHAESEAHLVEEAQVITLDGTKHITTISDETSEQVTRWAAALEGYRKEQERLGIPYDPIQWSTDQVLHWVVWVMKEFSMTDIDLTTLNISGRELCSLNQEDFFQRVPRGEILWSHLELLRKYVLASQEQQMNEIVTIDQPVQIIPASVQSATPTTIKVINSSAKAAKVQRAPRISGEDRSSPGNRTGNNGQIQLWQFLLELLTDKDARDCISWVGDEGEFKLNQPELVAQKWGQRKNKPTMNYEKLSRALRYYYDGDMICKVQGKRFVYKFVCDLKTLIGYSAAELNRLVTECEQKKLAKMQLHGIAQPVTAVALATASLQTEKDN
The settings on record: protein: recombinant; tags: N-terminal GST; dsDNA, one strand shown. In a few lines: as §1

A further experiment has as its target T4, ERG (Homo sapiens, UniProt P11308 1-479).
T4 sequence: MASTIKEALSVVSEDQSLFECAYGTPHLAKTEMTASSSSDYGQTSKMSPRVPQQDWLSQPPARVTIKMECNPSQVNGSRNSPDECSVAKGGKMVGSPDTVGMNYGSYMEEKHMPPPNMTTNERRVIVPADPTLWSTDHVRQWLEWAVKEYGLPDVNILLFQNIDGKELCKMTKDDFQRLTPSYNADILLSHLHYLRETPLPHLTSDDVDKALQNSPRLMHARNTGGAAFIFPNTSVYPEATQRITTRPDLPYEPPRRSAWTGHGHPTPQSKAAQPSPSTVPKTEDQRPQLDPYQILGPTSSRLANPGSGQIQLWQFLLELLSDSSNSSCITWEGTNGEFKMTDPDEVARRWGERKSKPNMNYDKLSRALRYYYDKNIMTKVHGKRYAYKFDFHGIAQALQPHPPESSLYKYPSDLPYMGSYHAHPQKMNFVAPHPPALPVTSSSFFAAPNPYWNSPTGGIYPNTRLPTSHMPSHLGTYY
Conditions: protein: recombinant; tags: N-terminal GST; dsDNA, one strand shown. An outline of the steps: as §1

In another experiment the target is ELF1 (Homo sapiens, UniProt P32519 1-619). Conditions: protein: recombinant; tags: N-terminal GST; dsDNA, one strand shown. An outline of the steps: as §1
ELF1, sequence (P32519 whole entry): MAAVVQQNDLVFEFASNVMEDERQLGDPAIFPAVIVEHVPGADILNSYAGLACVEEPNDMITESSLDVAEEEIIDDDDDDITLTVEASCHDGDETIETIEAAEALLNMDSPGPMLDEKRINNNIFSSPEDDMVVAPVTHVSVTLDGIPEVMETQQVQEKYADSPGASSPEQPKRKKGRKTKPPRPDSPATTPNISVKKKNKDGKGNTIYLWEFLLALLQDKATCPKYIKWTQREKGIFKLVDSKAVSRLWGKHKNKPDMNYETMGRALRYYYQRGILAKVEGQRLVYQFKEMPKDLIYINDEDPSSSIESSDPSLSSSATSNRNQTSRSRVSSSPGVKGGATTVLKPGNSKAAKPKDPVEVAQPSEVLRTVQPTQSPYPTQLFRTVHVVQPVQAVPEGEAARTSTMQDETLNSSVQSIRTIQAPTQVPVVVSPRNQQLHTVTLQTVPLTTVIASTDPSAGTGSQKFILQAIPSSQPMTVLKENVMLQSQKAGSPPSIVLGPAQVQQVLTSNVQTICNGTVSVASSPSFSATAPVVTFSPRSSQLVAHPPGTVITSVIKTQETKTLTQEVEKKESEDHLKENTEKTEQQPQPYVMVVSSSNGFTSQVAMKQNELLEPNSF
For another experiment, the target named is T5, EHF (Homo sapiens, UniProt Q9NZC4 1-300).
T5 sequence: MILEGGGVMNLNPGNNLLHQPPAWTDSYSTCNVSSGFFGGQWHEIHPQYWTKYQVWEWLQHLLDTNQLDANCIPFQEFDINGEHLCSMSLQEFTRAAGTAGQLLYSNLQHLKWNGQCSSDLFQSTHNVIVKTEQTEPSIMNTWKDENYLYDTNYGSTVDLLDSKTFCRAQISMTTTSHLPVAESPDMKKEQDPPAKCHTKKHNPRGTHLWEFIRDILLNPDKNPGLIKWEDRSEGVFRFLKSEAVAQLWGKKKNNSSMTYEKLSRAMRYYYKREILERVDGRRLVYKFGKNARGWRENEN
Conditions: protein: recombinant; tags: N-terminal GST; dsDNA, one strand shown. In a few lines:
as §1

The target in a further experiment is SPI1 (Homo sapiens, UniProt P17947 1-270). The settings on record: protein: recombinant; tags: N-terminal GST; dsDNA, one strand shown. An outline of the steps: as §1
A further experiment concerns the target SPIB (Homo sapiens, UniProt Q01892 1-262). The settings on record: protein: recombinant; tags: N-terminal GST; dsDNA, one strand shown. An outline of the steps:
as §1

In a further experiment the target is T6, ELK3 (Homo sapiens, UniProt P41970 1-407).
T6 sequence: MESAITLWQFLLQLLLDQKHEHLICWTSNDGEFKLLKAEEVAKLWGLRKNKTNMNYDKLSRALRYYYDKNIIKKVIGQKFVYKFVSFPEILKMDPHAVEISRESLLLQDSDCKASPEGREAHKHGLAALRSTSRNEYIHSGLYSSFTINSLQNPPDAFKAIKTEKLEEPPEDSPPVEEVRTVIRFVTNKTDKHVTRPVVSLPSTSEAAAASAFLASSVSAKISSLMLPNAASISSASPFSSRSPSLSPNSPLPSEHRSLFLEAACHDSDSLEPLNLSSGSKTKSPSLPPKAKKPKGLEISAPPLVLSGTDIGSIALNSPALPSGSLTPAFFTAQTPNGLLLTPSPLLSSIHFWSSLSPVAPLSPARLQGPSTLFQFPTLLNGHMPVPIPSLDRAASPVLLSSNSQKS
Conditions: protein: recombinant; tags: N-terminal GST; dsDNA, one strand shown. An outline of the steps: as §1

Another experiment deals with T7, FEV (Homo sapiens, UniProt Q99581 1-238).
T7 sequence: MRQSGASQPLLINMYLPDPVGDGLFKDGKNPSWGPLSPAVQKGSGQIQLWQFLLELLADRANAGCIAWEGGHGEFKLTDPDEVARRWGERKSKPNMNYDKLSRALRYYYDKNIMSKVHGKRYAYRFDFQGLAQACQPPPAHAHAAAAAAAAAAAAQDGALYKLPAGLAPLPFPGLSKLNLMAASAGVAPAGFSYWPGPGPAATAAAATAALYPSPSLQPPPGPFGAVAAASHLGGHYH
Conditions: protein: recombinant; tags: N-terminal GST; dsDNA, one strand shown. In a few lines: as §1

For a further experiment, the target named is ETV5 (Homo sapiens, UniProt P41161 1-510). The settings on record: protein: recombinant; tags: N-terminal GST; dsDNA, one strand shown. An outline of the steps: as §1
ETV5, sequence (P41161 whole entry): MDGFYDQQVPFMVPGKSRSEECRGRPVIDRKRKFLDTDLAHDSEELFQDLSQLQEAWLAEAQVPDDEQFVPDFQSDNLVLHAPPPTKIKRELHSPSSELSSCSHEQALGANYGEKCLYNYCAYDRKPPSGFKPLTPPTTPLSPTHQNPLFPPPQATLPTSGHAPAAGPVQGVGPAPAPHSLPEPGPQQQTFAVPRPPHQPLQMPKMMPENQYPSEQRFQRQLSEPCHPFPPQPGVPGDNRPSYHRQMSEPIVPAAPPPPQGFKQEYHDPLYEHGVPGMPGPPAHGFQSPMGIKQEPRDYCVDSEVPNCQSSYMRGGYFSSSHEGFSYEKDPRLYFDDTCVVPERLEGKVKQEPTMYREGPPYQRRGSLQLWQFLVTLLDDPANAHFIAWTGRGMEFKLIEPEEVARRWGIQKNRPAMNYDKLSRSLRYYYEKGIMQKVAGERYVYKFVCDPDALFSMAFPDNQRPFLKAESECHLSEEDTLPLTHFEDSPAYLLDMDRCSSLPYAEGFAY
The target in another experiment is HSF1 (Homo sapiens, UniProt Q00613 1-529). Conditions: protein: recombinant; tags: N-terminal GST; chain copies: 3; dsDNA, one strand shown. In a few lines:
as §1

The target of a further experiment is T8, SPIC (Homo sapiens, UniProt Q8N5J4 1-248).
T8 sequence: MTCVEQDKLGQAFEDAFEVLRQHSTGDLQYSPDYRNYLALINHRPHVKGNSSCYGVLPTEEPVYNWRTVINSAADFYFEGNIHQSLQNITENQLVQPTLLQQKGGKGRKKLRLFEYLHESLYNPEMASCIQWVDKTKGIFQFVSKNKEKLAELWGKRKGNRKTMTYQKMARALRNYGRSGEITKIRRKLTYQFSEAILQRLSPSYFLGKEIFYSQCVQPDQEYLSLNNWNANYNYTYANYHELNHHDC
The settings on record: protein: recombinant; tags: N-terminal GST; dsDNA, one strand shown. An outline of the steps:
as §1

The next experiment concerns the target ELF4 (Homo sapiens, UniProt Q99607 1-663). The settings on record: protein: recombinant; tags: N-terminal GST; dsDNA, one strand shown. In a few lines: as §1
The target in another experiment is T9, ELK4 (Homo sapiens, UniProt P28324-2 1-405).
T9 sequence: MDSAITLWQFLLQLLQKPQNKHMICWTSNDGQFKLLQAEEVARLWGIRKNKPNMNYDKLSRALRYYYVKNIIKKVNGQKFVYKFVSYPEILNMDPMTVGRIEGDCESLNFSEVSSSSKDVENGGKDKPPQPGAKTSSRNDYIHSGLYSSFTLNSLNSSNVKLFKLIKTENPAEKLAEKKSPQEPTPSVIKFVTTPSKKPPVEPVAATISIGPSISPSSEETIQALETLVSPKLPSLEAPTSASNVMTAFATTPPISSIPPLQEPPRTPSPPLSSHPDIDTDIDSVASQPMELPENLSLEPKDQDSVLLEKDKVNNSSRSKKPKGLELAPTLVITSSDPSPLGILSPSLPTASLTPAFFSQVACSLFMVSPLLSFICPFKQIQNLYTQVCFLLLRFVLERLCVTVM
Conditions: protein: recombinant; tags: N-terminal GST; dsDNA, one strand shown. An outline of the steps:
as §1

The target in a further experiment is T10, ETV2 (Homo sapiens, UniProt O00321 1-342).
T10 sequence: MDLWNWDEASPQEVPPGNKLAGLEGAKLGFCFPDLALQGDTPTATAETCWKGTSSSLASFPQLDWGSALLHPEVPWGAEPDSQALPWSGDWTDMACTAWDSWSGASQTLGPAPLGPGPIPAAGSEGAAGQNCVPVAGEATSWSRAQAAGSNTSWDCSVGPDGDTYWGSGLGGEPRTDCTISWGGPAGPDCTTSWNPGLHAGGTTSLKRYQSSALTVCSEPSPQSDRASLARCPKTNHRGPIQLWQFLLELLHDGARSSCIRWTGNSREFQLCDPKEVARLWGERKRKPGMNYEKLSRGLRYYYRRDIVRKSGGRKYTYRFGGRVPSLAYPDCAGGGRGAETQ
The settings on record: protein: recombinant; tags: N-terminal GST; dsDNA, one strand shown. An outline of the steps: as §1

Another experiment has as its target T11, ELF3 (Homo sapiens, UniProt P78545 1-371).
T11 sequence: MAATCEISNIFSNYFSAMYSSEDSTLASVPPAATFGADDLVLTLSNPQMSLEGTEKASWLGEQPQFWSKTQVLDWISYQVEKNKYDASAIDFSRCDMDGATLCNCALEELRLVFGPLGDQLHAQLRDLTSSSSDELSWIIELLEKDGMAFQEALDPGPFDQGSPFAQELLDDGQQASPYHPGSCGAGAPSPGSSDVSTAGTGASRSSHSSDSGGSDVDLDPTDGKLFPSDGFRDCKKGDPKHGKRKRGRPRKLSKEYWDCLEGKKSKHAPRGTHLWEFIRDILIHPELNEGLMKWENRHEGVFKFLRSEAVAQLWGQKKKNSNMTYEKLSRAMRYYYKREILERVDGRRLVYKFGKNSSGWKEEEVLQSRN
The settings on record: protein: recombinant; tags: N-terminal GST; dsDNA, one strand shown. In a few lines: as §1

Another experiment deals with ETV1 (Homo sapiens, UniProt P50549 1-477). Conditions: protein: recombinant; tags: N-terminal GST; dsDNA, one strand shown. An outline of the steps:
as §1

ETV1, sequence (P50549 whole entry): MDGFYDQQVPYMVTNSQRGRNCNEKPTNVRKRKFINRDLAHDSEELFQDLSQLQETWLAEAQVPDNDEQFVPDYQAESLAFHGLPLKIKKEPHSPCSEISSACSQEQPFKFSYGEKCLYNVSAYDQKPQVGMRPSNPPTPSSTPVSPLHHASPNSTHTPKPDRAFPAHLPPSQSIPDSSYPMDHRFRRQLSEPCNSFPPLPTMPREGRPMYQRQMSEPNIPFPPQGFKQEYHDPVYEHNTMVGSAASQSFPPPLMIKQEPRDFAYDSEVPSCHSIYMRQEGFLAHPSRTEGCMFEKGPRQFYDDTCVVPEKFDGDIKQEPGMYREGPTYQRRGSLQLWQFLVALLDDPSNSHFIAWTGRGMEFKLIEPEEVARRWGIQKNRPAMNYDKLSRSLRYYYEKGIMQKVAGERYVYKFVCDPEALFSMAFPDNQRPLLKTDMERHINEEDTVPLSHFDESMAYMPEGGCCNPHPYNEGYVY
HSF1, sequence (Q00613 whole entry): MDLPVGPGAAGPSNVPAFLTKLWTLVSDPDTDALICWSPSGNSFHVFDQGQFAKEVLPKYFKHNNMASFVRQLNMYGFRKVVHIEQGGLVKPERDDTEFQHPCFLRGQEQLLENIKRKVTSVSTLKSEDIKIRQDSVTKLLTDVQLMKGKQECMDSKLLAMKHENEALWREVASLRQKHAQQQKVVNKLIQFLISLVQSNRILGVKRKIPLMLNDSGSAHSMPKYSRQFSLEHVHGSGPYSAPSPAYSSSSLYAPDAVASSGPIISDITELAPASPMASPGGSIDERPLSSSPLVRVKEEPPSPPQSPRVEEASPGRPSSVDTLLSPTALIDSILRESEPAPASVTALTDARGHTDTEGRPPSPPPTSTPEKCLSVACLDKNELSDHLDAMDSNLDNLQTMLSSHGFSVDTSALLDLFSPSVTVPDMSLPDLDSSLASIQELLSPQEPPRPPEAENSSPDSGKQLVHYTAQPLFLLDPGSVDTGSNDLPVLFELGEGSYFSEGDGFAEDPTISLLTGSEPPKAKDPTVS
SPIB, sequence (Q01892 whole entry): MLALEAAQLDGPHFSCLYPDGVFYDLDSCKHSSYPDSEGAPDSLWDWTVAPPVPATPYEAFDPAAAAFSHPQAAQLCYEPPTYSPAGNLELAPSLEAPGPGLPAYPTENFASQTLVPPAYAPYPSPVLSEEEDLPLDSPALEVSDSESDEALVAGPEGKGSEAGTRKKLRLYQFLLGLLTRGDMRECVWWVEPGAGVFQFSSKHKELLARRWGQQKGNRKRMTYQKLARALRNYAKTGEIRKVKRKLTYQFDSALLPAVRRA
ELF4, sequence (Q99607 whole entry): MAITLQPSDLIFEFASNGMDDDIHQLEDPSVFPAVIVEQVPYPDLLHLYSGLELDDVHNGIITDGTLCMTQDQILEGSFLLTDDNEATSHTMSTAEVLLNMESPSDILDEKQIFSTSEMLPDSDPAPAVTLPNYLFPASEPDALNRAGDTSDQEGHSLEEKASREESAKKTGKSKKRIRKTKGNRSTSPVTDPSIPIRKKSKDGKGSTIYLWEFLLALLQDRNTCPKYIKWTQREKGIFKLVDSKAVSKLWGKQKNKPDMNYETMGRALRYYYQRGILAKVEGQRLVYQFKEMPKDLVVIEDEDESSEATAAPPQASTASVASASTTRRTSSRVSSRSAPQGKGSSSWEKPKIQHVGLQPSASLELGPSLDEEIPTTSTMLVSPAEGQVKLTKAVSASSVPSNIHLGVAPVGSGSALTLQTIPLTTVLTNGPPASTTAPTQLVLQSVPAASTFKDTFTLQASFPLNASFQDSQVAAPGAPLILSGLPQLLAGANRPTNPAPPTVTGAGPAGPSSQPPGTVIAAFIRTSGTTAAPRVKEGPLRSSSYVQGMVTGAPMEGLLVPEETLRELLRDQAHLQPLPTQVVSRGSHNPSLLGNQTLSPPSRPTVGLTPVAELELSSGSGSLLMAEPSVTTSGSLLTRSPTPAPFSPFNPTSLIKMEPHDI

In the case of GTTCAA, the binding signal with FLI1 was 1.07 fold enrichment (6-mer frequency, TF over GST control); with ELK1, 1.18 fold enrichment (6-mer frequency, TF over GST control); with GABPA it was 1.17 fold enrichment (6-mer frequency, TF over GST control); with ERG it was 1.14 fold enrichment (6-mer frequency, TF over GST control); in the experiment with ELF1, 1.16 fold enrichment (6-mer frequency, TF over GST control); with EHF, 1.18 fold enrichment (6-mer frequency, TF over GST control). In addition, the binding signal with SPI1 is 1.19 fold enrichment (6-mer frequency, TF over GST control); with SPIB, 1.19 fold enrichment (6-mer frequency, TF over GST control); with ELK3, 1.13 fold enrichment (6-mer frequency, TF over GST control); in the experiment with FEV, 1.08 fold enrichment (6-mer frequency, TF over GST control); with ETV5, 1.14 fold enrichment (6-mer frequency, TF over GST control); with HSF1 it was 1.03 fold enrichment (6-mer frequency, TF over GST control). Besides, the binding signal is 1.15 fold enrichment (6-mer frequency, TF over GST control) with SPIC; 1.15 fold enrichment (6-mer frequency, TF over GST control) with ELF4; 1.16 fold enrichment (6-mer frequency, TF over GST control) with ELK4; 1.05 fold enrichment (6-mer frequency, TF over GST control) with ETV2; 1.22 fold enrichment (6-mer frequency, TF over GST control) with ELF3; 1.23 fold enrichment (6-mer frequency, TF over GST control) with ETV1.

Source of the values: publication PMC7862700, “An all-to-all approach to the identification of sequence-specific readers for epigenetic DNA modifications on cytosine”.
